Test results as given in the supplement of paper PMC12636033.
± gives the standard deviation of the averaged measurements. Whole data set: some 33,000 sequences, median “E-score (rank enrichment, -0.5 to 0.5)” near -0.0043, cut for the highest 2% near 0.24. Only a selection was taken, and the highest values are over-represented in it overall.

Tested on: 2Sp-muMax20 (muMax20 with two 2,6-bis(methyl)pyridine Cys staples)
Test: PBM 8-mer E-score (E-score (rank enrichment, -0.5 to 0.5)); higher = stronger preferential binding
Experimental: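 Protein binding microarray (universal PBM chip covering all 10-mers in fixed probe flanks) with chemically synthesized human Max(13-93) bHLH-LZ analogs (not full-length Max) bearing noncanonical residues (hArg, Tha, Aib, Nle at 65) and aromatic Cys staples. Read-out per 8-mer (and its reverse complement): E-score (rank-based enrichment, -0.5 to 0.5) and Z-score of median probe intensity.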

Row | Sequence | PBM 8-mer E-score
1 | ATTAACGA | 0.0547 ± 0.19
2 | CAAGTGTG | 0.119 ± 0.073
3 | ATGTGGCG | 0.0809 ± 0.017
4 | AAGCATGA | 0.0552 ± 0.075
5 | ATGGATGA | 0.053 ± 0.022
6 | CCGGCCGG | -0.229 ± 0.081
7 | CGGAATAC | -0.144 ± 0.035
8 | CCCCAGTC | 0.0489 ± 0.031
9 | ATACCAGG | -0.136 ± 0.023
10 | CATATAAG | 0.168 ± 0.061
11 | AGATATGG | 0.168 ± 0.027
12 | CGACCACC | -0.142 ± 0.0047
13 | CGCCTCCC | 0.00831 ± 0.026
14 | ATTCTCAA | 0.123 ± 0.02
15 | GCCTTCTA | 0.0133 ± 0.025
16 | ATACTTTG | 0.185 ± 0.015
17 | CGCCCCAA | 0.3051 ± 0.0025
18 | GATAAACC | -0.167 ± 0.039
19 | ATGGGGTC | 0.0299 ± 0.041
20 | GCACAATA | -0.00579 ± 0.025
21 | CCTATCCA | -0.0745 ± 0.015
22 | AATATAAA | 0.245 ± 0.03

Row | Sequence | PBM 8-mer E-score
23 | CCCGCCCA | 0.396 ± 0.012
24 | TGTACAAA | 0.244 ± 0.054
25 | ATGTAATC | 0.236 ± 0.023
26 | AGTGTACA | 0.138 ± 0.071
27 | CGGAATGA | -0.155 ± 0.06
28 | CAGTCTAG | -0.117 ± 0.05
29 | CAATAGAA | 0.0449 ± 0.032
30 | CTTGATAA | 0.0868 ± 0.0083
31 | AATCCCCA | 0.161 ± 0.02
32 | CTATAAAA | -0.0627 ± 0.04
33 | CCTATATC | -0.0131 ± 0.064
34 | CATATTTA | 0.228 ± 0.01
35 | ACCAATTC | -0.0718 ± 0.0024
36 | ACCAGCAG | -0.0797 ± 0.013
37 | ATGCTTTC | 0.125 ± 0.017
38 | AGCCCATA | 0.238 ± 0.035
39 | CAATAACG | 0.0434 ± 0.0082
40 | CTAAGCTA | -0.0343 ± 0.0085
41 | GCCAGTAA | -0.116 ± 0.011
42 | AATCCACT | -0.0636 ± 0.11
43 | CACATATA | 0.328 ± 0.021
44 | CCAAGAGC | -0.0397 ± 0.036

Row | Sequence | PBM 8-mer E-score
45 | CACATCCA | 0.103 ± 0.042
46 | GCATTATA | 0.186 ± 0.059
47 | AGTACAAA | 0.134 ± 0.1
48 | CCCGACTC | -0.0283 ± 0.023
49 | AATTAATC | 0.207 ± 0.009
50 | CCACGCCC | 0.0986 ± 0.0018
51 | CATGCATC | 0.081 ± 0.025
52 | ATGGGGCC | -0.0651 ± 0.11
53 | AGTAGAAC | 0.0268 ± 0.014
54 | ACCCCTAA | 0.163 ± 0.11
55 | AATATACT | 0.0855 ± 0.0041
56 | GCCACCCC | -0.0325 ± 0.055
57 | ATCTACCA | 0.119 ± 0.038
58 | ATAATTCG | 0.221 ± 0.06
59 | GTGGGGGA | 0.0699 ± 0.011
60 | AATATCAC | 0.189 ± 0.038
61 | CGGCTTCC | -0.166 ± 0.13
62 | CCTGATTA | 0.0465 ± 0.018
63 | ATATCCTC | 0.265 ± 0.056
64 | CATGTGGG | 0.329 ± 0.026
65 | ACTGCTTC | -0.0855 ± 0.012
66 | TAATGTGA | 0.266 ± 0.01

Row | Sequence | PBM 8-mer E-score
67 | ATTAGCTC | 0.0373 ± 0.031
68 | AGTGGTAA | 0.0408 ± 0.025
69 | ATTCAGAC | -0.0466 ± 0.061
70 | TATCGACA | -0.0261 ± 0.032
71 | CTATCCCC | 0.0647 ± 0.044
72 | ATGTCATA | 0.189 ± 0.012
73 | AAGGTCAT | -0.149 ± 0.0067
74 | CGATGACC | -0.245 ± 0.045
75 | AAAGCGCA | 0.18 ± 0.0096
76 | CGCTATAG | 0.0363 ± 0.071
77 | AGGGTGGG | 0.245 ± 0.073
78 | CGTTAACA | 0.0471 ± 0.048
79 | AAATTGAA | 0.24 ± 0.083
80 | ATTATACC | 0.238 ± 0.031
81 | ATATATAC | 0.252 ± 0.015
82 | ACGGGGCT | -0.148 ± 0.019
83 | ACGTGCTG | 0.12 ± 0.063
84 | ATAATATC | 0.24 ± 0.082
85 | GTCCCCAC | 0.021 ± 0.043
86 | GATATTAC | 0.178 ± 0.026
87 | ACATATAC | 0.158 ± 0.072
88 | ACCCCGCC | 0.284 ± 0.099

Row | Sequence | PBM 8-mer E-score
89 | CCCCACCC | 0.23 ± 0.1
90 | ACAAGATG | 0.115 ± 0.02
91 | CTAACCAC | -0.0501 ± 0.043
92 | AGTTTCAA | -0.0457 ± 0.0064
93 | CAAAGGGG | 0.00961 ± 0.03
94 | CAGCTTGG | -0.0934 ± 0.012
95 | ACAGTTAG | 0.074 ± 0.026
96 | CGTGGGTA | 0.0577 ± 0.045
97 | CCTTCTCC | -0.1487 ± 0.00034
98 | GGCGAACA | -0.00568 ± 0.13
99 | ACAGGACC | -0.187 ± 0.045
100 | AAATAGGG | 0.208 ± 0.0056
101 | AAAAGCTG | 0.272 ± 0.0057
102 | ACCACCCC | 0.0435 ± 0.03
103 | ATCGAAGG | -0.0475 ± 0.11
104 | ATAAATAT | 0.263 ± 0.021
105 | CTTAAGTC | -0.0675 ± 0.033
106 | CTAAAGCA | 0.0725 ± 0.028
107 | GCGGCCAC | -0.292 ± 0.061
108 | TATAGTGA | 0.249 ± 0.048
109 | ATTTAAAC | 0.329 ± 0.047
110 | CCTATAAA | -0.143 ± 0.042
